Screening data as filed in PubChem.
proKLK7 act – activators of human kallikrein-7 zymogen. purified proKLK7, EDANS-DABCYL substrate fluorescence; 100% is mature enzyme control, 0% vehicle. activation, % at 7 µM. P49862. 370,000 compounds, 0.9% hits. AID 652039;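 active = activation above the mean of all tested compounds plus 3 SD, computed per campaign excluding outliers beyond control limits, cut at about 13% in these data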
PLCb3 inh – inhibitors of human phospholipase C beta3 | Q01970 | Purified PLC-beta3, fluorogenic substrate, fluorescence | inhibition, % at 12.2 µM | 370,000 compounds, 0.18% hits | AID 720704;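 note: 0% = median of compound wells on plate and 100% = full blocker control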
ADAM17 inh – inhibitors of human ADAM17 | 370,000 compounds, 0.83% hits | AID 720648 | inhibition, % at 6.95 µM | recombinant ADAM17, EDANS/DABCYL FRET peptide cleavage | P78536;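 active = inhibition above the mean of compounds lying between control limits plus 3 SD, set per campaign, cut at about 8.5% in these data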;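 note: 0% = DMSO-only wells as the low control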
PLC-gamma1 inh – blocks human PLC-gamma1 enzyme activity; purified PLC-gamma1, fluorogenic substrate, fluorescence; inhibition, % at 12.2 µM; 370,000 compounds, 0.84% hits; in the data active = inhibition above about 9.5%
ADAM10 inh – inhibitors of human ADAM10. O14672. recombinant ADAM10, EDANS/DABCYL FRET peptide cleavage, 3 h. inhibition, % at 7 µM. 370,000 compounds, 0.62% hits. AID 720582;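 active = inhibition above a per-campaign cutoff equal to the mean of compounds falling between control-based bounds plus 3 SD, cut at about 20% in these data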;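 note: 0% = DMSO wells while the 100% control is not disclosed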
Target sequence (O14672 214-748 limits assumed): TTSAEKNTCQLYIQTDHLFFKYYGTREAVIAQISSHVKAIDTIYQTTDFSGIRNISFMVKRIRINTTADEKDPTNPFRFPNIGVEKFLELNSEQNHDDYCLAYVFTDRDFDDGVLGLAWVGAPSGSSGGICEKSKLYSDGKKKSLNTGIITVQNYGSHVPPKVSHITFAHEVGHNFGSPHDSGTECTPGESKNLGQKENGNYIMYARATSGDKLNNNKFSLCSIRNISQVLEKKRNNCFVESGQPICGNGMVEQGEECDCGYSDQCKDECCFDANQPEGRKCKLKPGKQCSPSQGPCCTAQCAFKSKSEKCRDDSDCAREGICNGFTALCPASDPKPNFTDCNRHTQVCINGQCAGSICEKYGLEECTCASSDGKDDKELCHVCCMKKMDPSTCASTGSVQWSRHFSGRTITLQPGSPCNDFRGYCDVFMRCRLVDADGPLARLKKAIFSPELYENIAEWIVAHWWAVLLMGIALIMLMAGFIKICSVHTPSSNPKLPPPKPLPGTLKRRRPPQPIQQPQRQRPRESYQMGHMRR
HGIII-sPLA2 inh – Inhibits HGIII-sPLA2 liposome hydrolysis, primary screen; QFRET BODIPY PC-A2 liposome hydrolysis, fluorescence; 370,000 compounds, 0.56% hits; inhibition, % at 12.2 µM; AID 743126; Q9NZ20;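 active = inhibition above mean plus 3 SD of compounds lying within the high and low control bounds, cut at about 19% in these data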;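 note: 0% = median of test compound wells and 100% = no enzyme DMSO wells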
PLCg1 ctr – counter-screen for PLC-beta3 inhibitors: inhibitors of human PLC-gamma1. shares compounds with PLC-gamma1 inh. purified PLC-gamma1, fluorogenic substrate, fluorescence. 3,300 compounds, 3.1% hits. inhibition, % at 12.3 µM. AID 743258; in the data active = inhibition above about 9.5%
PLCbeta3 conf – confirmation of human PLC-beta3 inhibitors. inhibition, % at 12.3 µM. shares compounds with PLC-gamma1 inh. 3,300 compounds, 1% hits. AID 743261. purified PLC-beta3, fluorogenic substrate fluorescence
Numbers without * were called inactive; i = inactive; . = no result given. Hits are enriched below; roughly 3.4% of the tested compounds scored in any of these assays. Cut-off read from the data, not from the text of the source, unless noted: active = inhibition above about 11%; inactive = the rest.

SMILES | proKLK7 act | PLCb3 inh | ADAM17 inh | PLC-gamma1 inh | ADAM10 inh | HGIII-sPLA2 inh | PLCg1 ctr | PLCbeta3 conf
CCOc1ccc(CC2S/C(=N/c3ccccn3)NC2=O)cc1 (configuration not stated) | -0.1 | -0.6 | 1.7 | 11.0* | 6.5 | -7.1 | -7.2 | -5.2
CC1CC(C)CN(C(=O)c2ccc(CSc3nc4ccncc4[nH]3)cc2)C1 (configuration not stated) | 0.2 | 14.1* | 0.2 | 8.8 | 5.5 | -23.8 | -9.8 | -4.0
O=C(NC1CCCC1)c1ccc(COc2ccccc2)o1 | 0.2 | -6.0 | -11.7 | -0.5 | -13.5 | 9.9 | . | .
CCOc1cc(/C=N/Nc2nnc(C)n2N)ccc1O | -0.9 | 5.3 | 2.9 | 19.9* | -4.0 | 11.0 | -5.1 | -0.6
C=CCN1[C@@H](C)COc2cccc(N3CCCC3)c2S1(=O)=O | 0.5 | -4.2 | -1.0 | -3.5 | -5.8 | -1.5 | . | .
C[C@@H]1C[C@H]2[C@@H](C)C(=O)N3[C@H](c4ccccc4)[C@H](C)C[C@H]3[C@@H](C)C(=O)N2[C@@H]1c1ccccc1 | 0.9 | -4.5 | -2.1 | 2.6 | 4.1 | 7.1 | . | .
COC(=O)C1=C(C)N(Cc2ccccc2)C(=S)N[C@H]1c1ccc(Br)cc1 | 0.8 | -2.6 | 0.8 | 1.4 | 6.3 | 5.3 | . | .
CN(Cc1ccccc1F)C(=O)CCCNC(=O)c1ccc(Cl)cc1 | 0.4 | -4.4 | 1.9 | 11.2* | 9.2 | -4.4 | -9.2 | -5.5
O=C(NC(=S)Nc1ccc(NC(=O)c2cccs2)cc1)c1ccco1 | -0.5 | 14.8* | 3.4 | 6.7 | 5.8 | 4.3 | -0.2 | 5.2
O=C1c2ccccc2NC(c2ccccn2)N1c1ccc(Cl)cc1 (configuration not stated) | 12.4 | -498.6 | -265.1 | -462.9 | i | -2.0 | . | .
O=C(CSc1nc(=O)n(Cc2ccccn2)c2c1CCC2)Nc1ccc(F)cc1F | -0.5 | 7.4 | 1.9 | 13.0* | 4.1 | 14.4 | -2.4 | 1.0
CN(C)C(=O)c1ccccc1Sc1cc(Cl)ccc1Cl | 0.0 | -0.9 | -4.5 | 15.2* | 5.8 | 3.7 | -2.6 | -0.6
COc1cccc2c1[C@H](/C=C/c1ccccc1)[C@@H]([C@H](O)CO)OC2 | 0.3 | 1.5 | -0.6 | 1.4 | 2.3 | 1.0 | . | .
CC(=O)NC(=S)NNC(=O)COc1ccc(Br)cc1 | 0.3 | 1.0 | 0.0 | -0.8 | 0.6 | -6.2 | . | .
COc1ccc(S[C@]2(C(=O)N3CCOCC3)CC(=O)N(c3ccc(OC)cc3)[C@@H]2c2ccc(OC)cc2)cc1 | 0.3 | 1.8 | 8.3 | 9.7* | 7.8 | -10.8 | -5.0 | 0.0
Cc1ccc(N2C(=O)CC(Cn3nc(C)cc3C)C2=O)cc1 (configuration not stated) | 0.2 | -0.8 | -2.1 | 10.7* | 4.7 | 0.1 | 7.4 | 0.9
Cc1cc(C)nc(Nc2nc3ccccc3[nH]2)n1 | 0.8 | 9.5 | 6.2 | 13.5* | 10.7 | 10.9 | -5.9 | -2.1
COc1ccc(-c2nc(C#N)c(NCCCN3CCOCC3)o2)cc1 | 0.4 | -263.2 | -191.3 | -202.5 | i | -5.5 | . | .
CCOc1ccc(N(CC(=O)NC2CCCC2)C(=O)CCC(=O)Nc2ccccn2)cc1 | 1.1 | 0.8 | -2.4 | 1.4 | 0.7 | -6.3 | . | .
C=C1c2cccc(O)c2C(O)=C2C(=O)[C@]3(O)C(O)=C(C(N)=O)C(=O)[C@@H](N(C)C)[C@@H]3[C@@H](O)[C@H]12 | -7.6 | -33.0 | -2.6 | 15.3* | -21.3 | -0.1 | -159.7 | -188.1
COc1ccc(CC(=O)Nc2nc(-c3cc(OC)ccc3OC)cs2)cc1 | -0.3 | -2.5 | 5.5 | 2.3 | 14.1 | -22.0 | . | .
CC(=O)Nc1cnc(NC(=O)c2cccc(F)c2)cc1C | -0.2 | 10.9* | 5.6 | 6.7 | 2.8 | 12.8 | 1.3 | -1.4
CCOc1ccc2[nH]c(=O)c(CN(Cc3nnnn3Cc3ccco3)C3CCCCC3)cc2c1 | 3.0 | -60.1 | -34.4 | -50.7 | -95.1 | -14.9 | . | .
Cc1cccc(NC(=O)NN(C(=O)c2ccccc2Cl)C(C)(C)C)c1 | 0.6 | -2.6 | 0.8 | -2.7 | 0.2 | -5.1 | . | .
CCOC(=O)CSc1nc2ccccc2c(=O)n1CC1CCC(C(=O)NCc2ccco2)CC1 (configuration not stated) | -0.1 | 4.1 | -6.3 | 10.0* | -18.4 | 13.8 | -2.2 | -3.8
SMILES | proKLK7 act | PLCb3 inh | ADAM17 inh | PLC-gamma1 inh | ADAM10 inh | HGIII-sPLA2 inh | PLCg1 ctr | PLCbeta3 conf
COc1ccccc1C(CCNCc1ccc(N(C)C)cc1)c1ccc(OC(C)C)cc1 (configuration not stated) | 0.7 | -2.9 | 0.1 | 10.5* | 1.7 | -12.7 | 1.4 | 4.7
CCc1ccc(NC(=O)[C@H](C)NC(=O)C2CCN(C(=O)[C@@H](N)CC(C)C)CC2)cc1 | -0.6 | -3.2 | -3.9 | 0.7 | -1.6 | -0.1 | . | .
CN(C)S(=O)(=O)c1cc(C(=O)NCC2CCCO2)c(Cl)cc1Cl (configuration not stated) | 0.6 | 6.1 | -1.2 | 9.5* | -0.3 | 5.0 | -1.4 | 2.5
CCCCNS(=O)(=O)CC1NCc2cc(OC)ccc21 (configuration not stated) | -0.6 | -26.2 | -17.3 | -21.9 | -49.0 | 6.3 | . | .
COC(=O)[C@@H](NC(=O)Nc1ccc2c(c1)OCCO2)C(C)C | -0.1 | 2.2 | 3.1 | 10.0* | -1.0 | 0.1 | 0.2 | 0.2
O=C(NCc1cccc2ccccc12)C1CCCN(c2nc3ccccc3o2)C1 (configuration not stated) | -0.1 | 1.6 | 1.3 | -4.2 | -1.4 | -14.3 | . | .
CCc1nc2ccc(C(=O)N3CCCC(C(N)=O)C3)cn2c1N(CCC(C)C)CCN(C)C (configuration not stated) | 0.0 | -1.5 | 1.6 | 3.8 | -9.7 | -1.8 | . | .
N#Cc1ccccc1Sc1ccccc1C(=O)Nc1ccc(Br)cc1 | 0.6 | 0.2 | 6.2 | 3.4 | 15.9 | -28.1 | . | .
Cc1cccc(N2CCN(C(c3ccccc3)c3nnnn3C(C)(C)C)CC2)c1C (configuration not stated) | 0.2 | 1.1 | 0.1 | -1.2 | -0.4 | -1.2 | . | .
O=C(Cn1nc(-c2ccccc2)ccc1=O)NCCc1ccc(F)cc1 | -0.3 | -0.2 | 0.2 | 0.6 | -2.0 | -1.4 | . | .
O=C(Nc1ccc(OC(F)(F)F)cc1)Nc1nc2ncccn2c1-c1ccc(C(F)(F)F)cc1 | 6.1 | -256.8 | -34.1 | -200.8 | -133.6 | 0.4 | . | .
Cc1cccn2cc(CNC(=O)c3ccco3)nc12 | 0.3 | 11.1* | 5.1 | 6.0 | 10.1 | 4.8 | -7.8 | -0.3
CCOC(=O)[C@]12CCCCC/C=C\1N(CCc1ccc(Cl)cc1)C(=O)[C@H]2CC(=O)NCCCOC | 0.8 | 3.2 | -0.6 | 1.5 | -0.3 | -8.9 | . | .
O=C(Nc1ccc(Br)cc1)C1CCCN1S(=O)(=O)c1cccs1 (configuration not stated) | -0.4 | 2.2 | 2.8 | 9.8* | 0.7 | 0.4 | -5.5 | -4.4
O=C1CSc2ccccc2N1 | 0.0 | 5.4 | 3.9 | 10.7* | -8.8 | 3.7 | -1.2 | -0.8
